Compound activity deposited in PubChem BioAssay by National Center for Advancing Translational Sciences (NCATS).
AID inh: inhibitors of human activation induced cytidine deaminase. Q9GZX7. AID deamination FRET fluorescence, UDG-coupled, 4 h. Potency, µM (highest dose often 115 µM), usual class: inhibitors. 91,000 compounds, 0.32% hits; also: nearly all actives have a fitted effect of over 25% in size
Target sequence (Q9GZX7 whole entry, looked up): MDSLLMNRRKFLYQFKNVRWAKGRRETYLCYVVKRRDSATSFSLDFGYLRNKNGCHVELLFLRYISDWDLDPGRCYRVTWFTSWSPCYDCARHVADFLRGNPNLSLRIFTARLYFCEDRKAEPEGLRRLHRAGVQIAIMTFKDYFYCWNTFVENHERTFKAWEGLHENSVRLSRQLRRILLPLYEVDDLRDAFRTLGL
UDG counterscr: counter-screen for AID inhibitors: uracil-DNA glycosylase inhibition; FRET deamination/UDG coupled assay, UDG read, 4 h; Potency, µM (doses to about 115 µM), most hits filed as inhibitors; 91,000 compounds, 0.14% hits; AID 1347430; also: nearly all actives have a fitted effect of over 65% in size
Large screens that a line does not name were inactive. Sampled rows, rich in hits. Any-hit rate of the full collection: about 0.4%. Calls follow the shape of the dose curve; as a rule, active = well fitted curve in the direction sought with a large enough effect; inconclusive = small, poorly fitted or top-dose-only effect, or another doubt; inactive = no such curve, though single readings can be large; an effect the other way counts as inactive or inconclusive.

COc1cc2c(=O)c(C(=O)c3ccc(C)c(C)c3)cn(Cc3ccc(F)cc3)c2cc1OC	AID inh 44.7µM
Cc1ccc(NC(=O)C2=C(c3ccccc3)NC(=S)NC2c2ccc(Cl)cc2)cc1 (configuration not stated)	none
Nc1nccnc1C(=O)Nc1ccc2ccccc2n1	none
CCc1cccc(NC(c2nnc(-c3ccccc3)o2)c2ccc(F)cc2Cl)c1 (configuration not stated)	AID inh inconclusive, UDG counterscr 79.4µM
CCN(CC(=O)Nc1ccccc1OC)C(=O)c1ccc(-c2cc(Cl)ccc2Cl)o1	none
CCCn1cc(S(=O)(=O)c2ccc(C)cc2)c(=O)c2cc(OC)c(OC)cc21	none
Cc1ccc(CSc2nnnn2-c2c(C)n(C)n(-c3ccccc3)c2=O)cc1	none
COc1cc(C2CC(=O)Nc3n[nH]c(Nc4ccccc4)c32)cc(OC)c1OC (configuration not stated)	none
Cc1cc(=O)n(Cc2ccc(F)cc2Cl)c2c1c(C)nn2-c1ccccc1	none
Cc1nc(-c2nc3ccccc3s2)cs1	none
O=C(O)CCCCCCCC(=O)O	none
Cc1cc(OCC(=O)NCCCN(C)C)c2c(C)c(C)c(=O)oc2c1	none
COc1ccccc1S(=O)(=O)Cc1ccc(C(=O)N2CCN(c3cc(Cl)ccc3C)CC2)o1	AID inh inconclusive, UDG counterscr 89.1µM
Cc1ccc(C(=O)/C=C/c2ccc(-c3ccc(C)c(Cl)c3)o2)cc1	none
O=C(/C=C/c1ccco1)OCC(=O)C12CC3CC(CC(C3)C1)C2	none
Cc1ccc(C)c(C(=O)CSc2cccc3cccnc23)c1	AID inh 35.5µM
CCc1ccccc1Nc1nn2c(=O)c3ccc(C(=O)NCc4cccs4)cc3nc2s1	AID inh 31.6µM
O=C1c2ccccc2-c2ccccc21	none
O=C(CCc1ncc(-c2ccc(Cl)cc2)o1)NCC1CCCO1 (configuration not stated)	none
COc1cccc(NC(=O)CSc2nc3c([nH]c4ccccc43)c(=O)n2-c2cccc(Cl)c2)c1	none
O=C(Nc1cccc(C(F)(F)F)c1)C1CCN(S(=O)(=O)c2cccs2)CC1	AID inh inconclusive, UDG counterscr 79.4µM
Cc1ccc(OCC(=O)N(Cc2nc(-c3ccccc3)no2)C(C)C)cc1C	none
O=C(c1cccc2ccccc12)N1CCN(Cc2c[nH]c3ccccc23)CC1	none
CCOc1ccc(C(=O)c2cn(CC(=O)Nc3ccc4c(c3)OCO4)c3ccc(OC)cc3c2=O)cc1	AID inh 44.7µM
CCCc1c(C(=O)OCC)nnc2c(-c3ccc(F)cc3)c(C)nn12	none
Cc1ccc(-c2ccc(/C=C/C(=O)c3ccccc3)o2)cc1Cl	none
Cc1ccc(-c2csc(Nc3ccc(S(=O)(=O)Nc4nc(C)cc(C)n4)cc3)n2)cc1	UDG counterscr inconclusive
CC(C)(C)CC(=O)NCCCCNC(=O)CC(C)(C)C	none
O=c1cc(CCl)c2ccc3ccccc3c2o1	none
COc1cc2c(=O)c(C(=O)c3ccc(C)c(C)c3)cn(Cc3ccccc3)c2cc1OC	AID inh inconclusive
CCCCC(=O)Nc1oc2c(C)cccc2c(=O)c1-c1ccccc1	UDG counterscr 79.4µM
